According to the supplement of paper PMC8728848:
Only a selection was taken, and the strongest signals are over-represented in it overall.

Tests used:
Assay in all cases: glycan array binding signal (z-score within array); higher = stronger binding
Conditions in all cases: glycan notation: IUPAC condensed, linker removed
[1] = target: Fuc(a1-2)Gal(b1-3)GalNAc(a1-3)[Fuc(a1-2)]Gal(b1-4)Glc
Method in brief: (§1)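 Negative Z-scores can be read as non-binding. The Z-score is calculated within each array and then averaged across arrays of one protein sequence at different concentrations or buffers and across linkers. Arrays, 3228 in all, were curated from the Consortium for Functional Glycomics database and kept only where the protein sequence was available.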

[2] = target: Fuc(a1-2)Gal(b1-3)GlcNAc(b1-3)Gal(b1-4)Glc
Method in brief: as §1

[3] = target: Fuc(a1-2)Gal(b1-3)GlcNAc(b1-3)[Fuc(a1-2)Gal(b1-3)GlcNAc(b1-6)]GalNAc
Method in brief: as §1

[4] = target: Fuc(a1-2)Gal(b1-4)[Fuc(a1-3)]GlcNAc(b1-3)Gal(b1-4)[Fuc(a1-3)]GlcNAc
Method in brief: as §1

[5] = target: Fuc(a1-2)[Gal(a1-3)]Gal(b1-3)GlcNAc(b1-6)GalNAc
Method in brief: as §1

[6] = target: Fuc(a1-2)[Gal(a1-3)]Gal(b1-4)GlcNAc(b1-3)GalNAc
Method in brief: as §1

[7] = target: Fuc(a1-2)[GalNAc(a1-3)]Gal(b1-4)GlcNAc(b1-3)Gal(b1-4)GlcNAc(b1-3)Gal(b1-4)GlcNAc
Method in brief: as §1

[8] = target: Fuc(a1-3)[Gal(b1-4)]GlcNAc(b1-2)Man(a1-3)[Fuc(a1-3)[Gal(b1-4)]GlcNAc(b1-2)Man(a1-6)]Man(b1-4)GlcNAc(b1-4)GlcNAc
Method in brief: as §1

[9] = target: Gal(a1-3)Gal(b1-3)[Fuc(a1-4)]GlcNAc(b1-2)Man(a1-3)[Gal(a1-3)Gal(b1-3)[Fuc(a1-4)]GlcNAc(b1-2)Man(a1-6)]Man(b1-4)GlcNAc(b1-4)GlcNAc
Method in brief: as §1

[10] = target: Gal(b1-3)GlcNAc(b1-2)Man(a1-3)[Gal(b1-3)GlcNAc(b1-2)Man(a1-6)]Man(b1-4)GlcNAc(b1-4)[Fuc(a1-6)]GlcNAc
Method in brief: as §1

[11] = target: Gal(b1-3)GlcNAc(b1-3)Gal(b1-4)GlcNAc(b1-2)Man(a1-3)[Gal(b1-3)GlcNAc(b1-3)Gal(b1-4)GlcNAc(b1-2)Man(a1-6)]Man(b1-4)GlcNAc(b1-4)GlcNAc
Method in brief: as §1

Gal(b1-3)GlcNAc6S = target: Gal(b1-3)GlcNAc6S
Method in brief: as §1

[12] = target: Gal(b1-3)[Fuc(a1-4)]GlcNAc(b1-2)Man
Method in brief: as §1

[13] = target: Gal(b1-4)GlcNAc(b1-2)Man(a1-3)Man(b1-4)GlcNAc(b1-4)GlcNAc
Method in brief: as §1

[14] = target: Gal(b1-4)GlcNAc(b1-3)Gal(b1-4)GlcNAc
Method in brief: as §1

[15] = target: Gal(b1-4)GlcNAc(b1-3)Gal(b1-4)GlcNAc(b1-2)Man(a1-3)[Gal(b1-4)GlcNAc(b1-3)Gal(b1-4)GlcNAc(b1-2)Man(a1-6)]Man(b1-4)GlcNAc(b1-4)[Fuc(a1-6)]GlcNAc
Method in brief: as §1

[16] = target: Gal(b1-4)GlcNAc(b1-3)Gal(b1-4)GlcNAc(b1-2)[Gal(b1-4)GlcNAc(b1-3)Gal(b1-4)GlcNAc(b1-6)]Man(a1-6)[Gal(b1-4)GlcNAc(b1-3)Gal(b1-4)GlcNAc(b1-2)Man(a1-3)]Man(b1-4)GlcNAc(b1-4)[Fuc(a1-6)]GlcNAc
Method in brief: as §1

[17] = target: Gal(b1-4)GlcNAc(b1-3)Gal(b1-4)GlcNAc(b1-3)Gal(b1-4)GlcNAc(b1-2)Man(a1-3)[Gal(b1-4)GlcNAc(b1-3)Gal(b1-4)GlcNAc(b1-3)Gal(b1-4)GlcNAc(b1-2)Man(a1-6)]Man(b1-4)GlcNAc(b1-4)GlcNAc
Method in brief: as §1

[18] = target: Gal(b1-4)GlcNAc(b1-3)Gal(b1-4)GlcNAc(b1-3)Gal(b1-4)GlcNAc(b1-2)Man(a1-3)[Gal(b1-4)GlcNAc(b1-3)Gal(b1-4)GlcNAc(b1-3)Gal(b1-4)GlcNAc(b1-2)Man(a1-6)]Man(b1-4)GlcNAc(b1-4)[Fuc(a1-6)]GlcNAc
Method in brief: as §1

Gal3S(b1-4)Glc6S = target: Gal3S(b1-4)Glc6S
Method in brief: as §1

[19] = target: Gal3S(b1-4)[Fuc(a1-3)]GlcNAc
Method in brief: as §1

Gal6S(b1-4)Glc = target: Gal6S(b1-4)Glc
Method in brief: as §1

Gal6S(b1-4)Glc6S = target: Gal6S(b1-4)Glc6S
Method in brief: as §1

GalNAc(b1-3)Gal = target: GalNAc(b1-3)Gal
Method in brief: as §1

[20] = target: GalNAc(b1-3)Gal(a1-4)Gal(b1-4)GlcNAc
Method in brief: as §1

[21] = target: GalNAc(b1-3)Gal(a1-4)Gal(b1-4)GlcNAc(b1-3)Gal(b1-4)Glc
Method in brief: as §1

GalNAc(b1-3)GalNAc = target: GalNAc(b1-3)GalNAc
Method in brief: as §1

GalNAc3S(b1-4)GlcNAc3S = target: GalNAc3S(b1-4)GlcNAc3S
Method in brief: as §1

GalNAc6S(b1-4)GlcNAc = target: GalNAc6S(b1-4)GlcNAc
Method in brief: as §1

Glc(b1-6)Glc = target: Glc(b1-6)Glc
Method in brief: as §1

GlcA(b1-6)Gal = target: GlcA(b1-6)Gal
Method in brief: as §1

[22] = target: GlcNAc(a1-4)Gal(b1-4)GlcNAc(b1-3)Gal(b1-4)GlcNAc
Method in brief: as §1

[23] = target: GlcNAc(b1-2)[GlcNAc(b1-4)]Man(a1-3)[GlcNAc(b1-4)][GlcNAc(b1-2)Man(a1-6)]Man(b1-4)GlcNAc(b1-4)GlcNAc
Method in brief: as §1

[24] = target: GlcNAc(b1-2)[GlcNAc(b1-6)]Man(a1-6)[GlcNAc(b1-4)][GlcNAc(b1-2)Man(a1-3)]Man(b1-4)GlcNAc(b1-4)GlcNAc
Method in brief: as §1

[25] = target: GlcNAc(b1-3)Gal(b1-3)GalNAc
Method in brief: as §1

[26] = target: GlcNAc(b1-3)Gal(b1-4)GlcNAc(b1-2)Man(a1-3)[GlcNAc(b1-3)Gal(b1-4)GlcNAc(b1-2)Man(a1-6)]Man(b1-4)GlcNAc(b1-4)GlcNAc
Method in brief: as §1

[27] = target: GlcNAc(b1-4)Gal(b1-4)GlcNAc
Method in brief: as §1

GlcNAc(b1-6)GalNAc = target: GlcNAc(b1-6)GalNAc
Method in brief: as §1

Kdn(a2-3)Gal(b1-4)GlcNAc = target: Kdn(a2-3)Gal(b1-4)GlcNAc
Method in brief: as §1

[28] = target: Man(a1-2)Man(a1-6)[Man(a1-3)]Man(a1-6)[Man(a1-2)Man(a1-2)Man(a1-3)]Man
Method in brief: as §1

[29] = target: Man(a1-3)[Man(a1-6)]Man(a1-6)[Man(a1-2)Man(a1-3)]Man(b1-4)GlcNAc(b1-4)GlcNAc
Method in brief: as §1

[30] = target: Neu5Ac(a2-3)Gal(b1-3)GlcNAc
Method in brief: as §1

[31] = target: Neu5Ac(a2-3)Gal(b1-3)[Fuc(a1-4)]GlcNAc
Method in brief: as §1

[32] = target: Neu5Ac(a2-3)Gal(b1-4)GlcNAc(b1-2)Man
Method in brief: as §1

[33] = target: Neu5Ac(a2-3)Gal(b1-4)GlcNAc(b1-2)[Neu5Ac(a2-3)Gal(b1-4)GlcNAc(b1-6)]Man(a1-6)[Neu5Ac(a2-3)Gal(b1-4)GlcNAc(b1-2)Man(a1-3)]Man(b1-4)GlcNAc(b1-4)GlcNAc
Method in brief: as §1

[34] = target: Neu5Ac(a2-3)Gal(b1-4)GlcNAc(b1-3)Gal(b1-4)GlcNAc(b1-3)Gal(b1-4)GlcNAc
Method in brief: as §1

[35] = target: Neu5Ac(a2-3)Gal(b1-4)[Fuc(a1-3)]GlcNAc(b1-6)[Neu5Ac(a2-3)Gal(b1-3)]GalNAc
Method in brief: as §1

Neu5Ac(a2-6)Gal(b1-4)Glc = target: Neu5Ac(a2-6)Gal(b1-4)Glc
Method in brief: as §1

[36] = target: Neu5Ac(a2-6)Gal(b1-4)GlcNAc(b1-2)Man(a1-3)Man(b1-4)GlcNAc(b1-4)GlcNAc
Method in brief: as §1

[37] = target: Neu5Ac(a2-6)Gal(b1-4)GlcNAc(b1-2)[Neu5Ac(a2-6)Gal(b1-4)GlcNAc(b1-6)]Man(a1-6)[Neu5Ac(a2-6)Gal(b1-4)GlcNAc(b1-2)Man(a1-3)][GlcNAc(b1-4)]Man(b1-4)GlcNAc(b1-4)GlcNAc
Method in brief: as §1

[38] = target: Neu5Ac(a2-8)Neu5Ac(a2-3)Gal(b1-3)GalNAc(b1-4)[Neu5Ac(a2-8)Neu5Ac(a2-3)]Gal(b1-4)Glc
Method in brief: as §1

[39] = target: Neu5Ac(a2-8)Neu5Ac(a2-8)Neu5Ac(a2-3)[Gal(b1-3)GalNAc(b1-4)]Gal(b1-4)Glc
Method in brief: as §1

[40] = target: Neu5Ac(a2-8)Neu5Ac(a2-8)Neu5Ac(a2-8)Neu5Ac(a2-3)[GalNAc(b1-4)]Gal(b1-4)Glc
Method in brief: as §1

[41] = target: Neu5Gc(a2-3)Gal(b1-4)[Fuc(a1-3)]GlcNAc
Method in brief: as §1

B1: Gs78B-bfa-542-29-542 (Bacteroides fragilis) (protein)
chain: SEDINRNPLLPTKEDEKMDGVIYGAYLPNLEKSVIPIGTASESTEPVNRYQIGVNLAGDAWAGYMSPRDNKFNGSKNFTNYFMYENWVNYVYSFMVTDVYSPWMQIKRISQDEGTRNDEIYALAQIIKIAALHRTTDMFGPIPYSQVGKGSFKVAYDSQESVYRSFLKELEEAVQTLDDYSNKSKEVLPAFDIVYNGDVNKWMRFANSLMLRLAIRVRFADAGLAKEYAEKAVKHPAGLINSKELAAQMGKGAGLQMKNPLKVINEEYNDTRMGATIYSYLAGYNDARAAVYFVKNNGFKAVRCGIAKSGDAYNGFTRPNVHEDDPLYWMKASEVCFLKAEGALAGFDMGGSAGDFYNAGIRMSFSENGLDNSSAETYLKDSTRKPANYTDTSNGELSANAPSSITIRWENGATEEEKLERIITQKYLAIFPNGQEAWTEWRRTGYPRQIVVAENKTNSAVLIGNGYDLGGVRRLPYPRTEYEQNGENLHNAISQYLGGVDNAATKVWWDKKSK
glycan array binding signal (z-score) [1]: 0.024
glycan array binding signal (z-score) [2]: -0.826
glycan array binding signal (z-score) [3]: 0.287
glycan array binding signal (z-score) [4]: -0.816
glycan array binding signal (z-score) [5]: 2.8
glycan array binding signal (z-score) [6]: 0.185
glycan array binding signal (z-score) [7]: 1.31
glycan array binding signal (z-score) [8]: 1.04
glycan array binding signal (z-score) [9]: 4.3
glycan array binding signal (z-score) [10]: 1.53
glycan array binding signal (z-score) [11]: -0.404
glycan array binding signal (z-score) (Gal(b1-3)GlcNAc6S): 2.8
glycan array binding signal (z-score) [12]: -0.693
glycan array binding signal (z-score) [13]: 0.534
glycan array binding signal (z-score) [14]: -0.463
glycan array binding signal (z-score) [15]: 2.98
glycan array binding signal (z-score) [16]: 3.42
glycan array binding signal (z-score) [17]: 2.01
glycan array binding signal (z-score) [18]: 3.12
glycan array binding signal (z-score) (Gal3S(b1-4)Glc6S): -0.778
glycan array binding signal (z-score) [19]: -0.801
glycan array binding signal (z-score) (Gal6S(b1-4)Glc): 0.825
glycan array binding signal (z-score) (Gal6S(b1-4)Glc6S): 0.798
glycan array binding signal (z-score) (GalNAc(b1-3)Gal): -0.448
glycan array binding signal (z-score) [20]: 0.47
glycan array binding signal (z-score) [21]: 1.12
glycan array binding signal (z-score) (GalNAc(b1-3)GalNAc): -0.725
glycan array binding signal (z-score) (GalNAc3S(b1-4)GlcNAc3S): -0.813
glycan array binding signal (z-score) (GalNAc6S(b1-4)GlcNAc): -0.336
glycan array binding signal (z-score) (Glc(b1-6)Glc): -0.312
glycan array binding signal (z-score) (GlcA(b1-6)Gal): 2.77
glycan array binding signal (z-score) [22]: -0.691
glycan array binding signal (z-score) [23]: -0.838
glycan array binding signal (z-score) [24]: -0.844
glycan array binding signal (z-score) [25]: -0.48
glycan array binding signal (z-score) [26]: -0.439
glycan array binding signal (z-score) [27]: -0.828
glycan array binding signal (z-score) (GlcNAc(b1-6)GalNAc): -0.233
glycan array binding signal (z-score) (Kdn(a2-3)Gal(b1-4)GlcNAc): 2.84
glycan array binding signal (z-score) [28]: -0.844
glycan array binding signal (z-score) [29]: 3.49
glycan array binding signal (z-score) [30]: -0.067
glycan array binding signal (z-score) [31]: -0.793
glycan array binding signal (z-score) [32]: 2.92
glycan array binding signal (z-score) [33]: 0.079
glycan array binding signal (z-score) [34]: -0.832
glycan array binding signal (z-score) [35]: 5.64
glycan array binding signal (z-score) (Neu5Ac(a2-6)Gal(b1-4)Glc): -0.346
glycan array binding signal (z-score) [36]: 1.48
glycan array binding signal (z-score) [37]: -0.454
glycan array binding signal (z-score) [38]: 0.648
glycan array binding signal (z-score) [39]: -0.843
glycan array binding signal (z-score) [40]: 1.92
glycan array binding signal (z-score) [41]: 0.283
